High-throughput results deposited in PubChem BioAssay by National Center for Advancing Translational Sciences (NCATS).
HPGD block: blocks human HPGD enzyme activity | purified HPGD, NADH fluorescence kinetic, PGE2 substrate | Potency, µM, for the others: at the top dose activity change, negative = inhibition, actives largely listed as inhibitors | actives 4.3% (n = 150,000); further: on the % scale 0 is the no-effect control and ±100 the full control effect
Target sequence (P15428 whole entry, looked up): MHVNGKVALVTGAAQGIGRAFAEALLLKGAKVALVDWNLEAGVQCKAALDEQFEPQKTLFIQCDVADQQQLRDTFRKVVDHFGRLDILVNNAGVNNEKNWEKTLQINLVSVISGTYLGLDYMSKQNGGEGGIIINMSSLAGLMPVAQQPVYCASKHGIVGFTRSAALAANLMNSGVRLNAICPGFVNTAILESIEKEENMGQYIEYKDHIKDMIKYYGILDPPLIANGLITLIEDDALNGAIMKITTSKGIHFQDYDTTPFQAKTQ
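20 nM HPGD preincubated 15 min at room temperature with compound in 50 mM Tris-HCl pH 8, 0.01% Tween 20. Started with 1 mM NAD+ and 30 uM prostaglandin E2; NADH fluorescence (360/450 nm) read 5 times over 30-s intervals, last minus first.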
HTT ATP protect: cytoprotection in Huntington HTT-Q103 PC12 cell model; Potency, µM (highest dose often 56.4 µM), without a hit: cytoprotection (ATP increase), usual class: activators; actives 0.14% (n = 230,000); PC12 HTT-Q103 induced, cytoprotection, ATP luminescence, 40 h; active means well fitted curve in the direction sought with a large enough effect; inconclusive means small, poorly fitted or top-dose-only effect, or another doubt; inactive means no such curve, though single readings can be large; an effect the other way counts as inactive or inconclusive; further: % of control where 0% means no effect; nearly all actives have a fitted effect of over 45% in size
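PC12 cells stably carrying ecdysone-inducible Htt exon 1 (Q103)–GFP were induced with 100 nM tebufenozide (final) alongside library compounds in a dose series. Cytoprotection was scored as retained ATP by ATPlite luminescence.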
ALDH1A1 inh: inhibitors of human aldehyde dehydrogenase 1A1 | Purified ALDH1A1, NADH fluorescence, propionaldehyde substrate | AID 1030 | Potency, µM (highest dose often 75.3 µM), without a hit: at the highest dose activity, negative = inhibition, hits mostly inhibitors | actives 7.3% (n = 220,000) | P00352;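 further: plate controls were no enzyme wells and a reference inhibitor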
LMNA splice mod: LMNA splicing modulation. HeLa LMNA splicing GFP/RFP minigene ratio, 48 h. actives 0.01% (n = 200,000). Potency, µM (highest dose often 46.1 µM), inactives show top-dose ratio change, negative = inhibition, hits mostly inhibitors. AID 1487; active means well fitted inhibition curve with a large enough effect in the signal ratio, with a control signal flat, not every such curve was filed as active; inconclusive means small, poorly fitted or top-dose-only effect, or effect the other way, or a change in a side signal; the % refers to the signal ratio; further: on the % scale 0 is the no-effect control and ±100 the full control effect
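S3 HeLa cells stably expressing lamin A-EGFP splicing minigene plus DsRed2, 600 cells/well, 48 h compound exposure at 37C. Laser-scanning cytometry; analysed as GFP (500-530 nm)/RFP (575-640 nm) total intensity ratio; 0.5% DMSO vehicle.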
HTT aggregate: inhibitors of mutant huntingtin aggregate formation in PC12 cells | PC12 HttQ103-GFP aggregates, Acumen cytometry, 40 h | Potency, µM (top dose mostly 46.1 µM), inactives show at the top dose activity change, negative = inhibition, hits mostly inhibitors | actives 1.1% (n = 220,000) | AID 1688; active means well fitted curve in the direction sought with a large enough effect; inconclusive means small, poorly fitted or top-dose-only effect, or another doubt; inactive means no such curve, though single readings can be large; an effect the other way counts as inactive or inconclusive; further: on the % scale 0 is the no-effect control and ±100 the full control effect; nearly all actives have a fitted effect of over 60% in size
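Compounds (qHTS titration) were added to PC12 cells expressing an ecdysone-driven HTT exon 1 Q103–GFP fusion after induction with 100 nM tebufenozide. Aggregate formation was measured as GFP objects in cell lysates.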
Active calls of the source: *; ! = not confirmed by another sample; [ ] = another dose, or the depositor's remark. Compounds with a hit are over-represented: about 8.8% of the library has one in this group of screens. Unless noted, the call rests on the fitted dose curve; in most records, active means well fitted inhibition curve with a large enough effect (not every such curve was filed as active); inconclusive means small, poorly fitted or top-dose-only effect, or another doubt; inactive means no such curve, though single readings can be large or run the other way. Potency means the concentration at half of the fitted maximal effect.

For O=S(=O)(c1cnc(Cl)c(Cl)c1)N1CCc2ccccc21 the results were HTT ATP protect -15.4%[10 µM] and HTT aggregate 4.7%[9.22 µM].
`Cc1nn(-c2ccc3ccccc3c2)c(=O)c2ccccc12` gave HTT ATP protect -21.9%[10 µM], ALDH1A1 inh 20µM*, LMNA splice mod 20.6%[9.22 µM] and HTT aggregate -17.1%[9.22 µM].
For OCc1ccccc1N=c1ssnc1Cl the results were HPGD block 6.31µM*, HTT ATP protect -10.4%, ALDH1A1 inh 0.891µM*, LMNA splice mod 11.1% and HTT aggregate 12.6%.
COc1ccc2c(c1)-c1nc(NC(=O)c3cccs3)sc1CC2 was read as HPGD block inconclusive, HTT ATP protect -82.2%, ALDH1A1 inh inconclusive, LMNA splice mod inconclusive and HTT aggregate inconclusive.
Cn1nc(C(F)(F)F)c2cc(C(=O)Nc3ccc(C(F)(F)F)cc3)sc21 was read as HTT ATP protect -9.0%[10 µM] and HTT aggregate 7.7%[9.22 µM].
`N#CC1=C(SCC(=O)Nc2cccc3cccnc23)NC(=O)C(C#N)C12CCCCC2` (configuration not stated) gave HPGD block -12.8%, HTT ATP protect -27.6%[0.074 µM], ALDH1A1 inh 8.91µM*, LMNA splice mod inconclusive and HTT aggregate -32.9%.
N#Cc1c(-c2ccccc2)nc(SCC(=O)NC2CCCCC2)[nH]c1=O was read as HTT ATP protect -25.0%, ALDH1A1 inh -15.7%, LMNA splice mod 0.1%[46 µM] and HTT aggregate 14.1%.
`Cc1cccc(OCC(=O)OCc2cc(=O)n3nc(C4CCCCC4)sc3n2)c1` gave LMNA splice mod -5.9%[46 µM].
For N#CC1=C2SCN(Cc3ccco3)CN2C(=O)CC1c1cccc2ccccc12 (configuration not stated) the results were HPGD block inconclusive, HTT ATP protect -18.0%[0.074 µM], ALDH1A1 inh inconclusive, LMNA splice mod 9.7% and HTT aggregate 5.0%.
For COCC(=O)c1[nH]c2ccccc2c1C the results were HPGD block -12.7%, HTT ATP protect -3.8%[0.074 µM], ALDH1A1 inh 7.94µM*, LMNA splice mod 1.2% and HTT aggregate -11.8%.
For O=C(CC(c1ccccc1)c1cc(Br)ccc1O)NCCN1CCOCC1 (configuration not stated) the results were HPGD block 14.1µM*, HTT ATP protect 8.1%, ALDH1A1 inh -64.0%, LMNA splice mod 10.8% and HTT aggregate 4.3%.
Screening O=C1CN(C(=O)CNCc2ccccc2Cl)c2ccccc2N1 returned HTT ATP protect -4.2%[10 µM], ALDH1A1 inh 20µM* and HTT aggregate -0.6%[9.22 µM].
Screening CCN(CC)S(=O)(=O)c1cccc(C(=O)N/N=C/c2ccc(O)c(O)c2O)c1 returned HPGD block 25.1µM*, HTT ATP protect 18.1%[0.074 µM], ALDH1A1 inh 8.91µM*, LMNA splice mod -6.1% and HTT aggregate -16.4%.
`COc1ccc(CNC(=O)C2(C)Cc3ccccc3C(=O)O2)cc1` (configuration not stated) gave HTT ATP protect 12.3%, ALDH1A1 inh 11.8% and HTT aggregate inconclusive.
C=CCn1c(C)cc(C(=O)CSc2nc3ccccc3[nH]2)c1C was read as HPGD block inconclusive, HTT ATP protect -62.4%, ALDH1A1 inh -8.0%, LMNA splice mod -15.0% and HTT aggregate inconclusive.
CC1CCN(c2c(NCc3ccc(C(=O)N4c5ccccc5CC4C)cc3)c(=O)c2=O)CC1 (configuration not stated) was read as HPGD block 12.6µM*, HTT ATP protect 1.7%, ALDH1A1 inh -11.2%, LMNA splice mod inconclusive and HTT aggregate -25.9%.
CC1(C)CC(=O)C2=C(C1)OC(c1ccc(O)cc1)C(C#N)=C2N (configuration not stated) was read as HPGD block -19.3%, ALDH1A1 inh 1.12µM*, LMNA splice mod inconclusive and HTT aggregate 9.2%.
For O=C(COC(=O)c1cccc(Cl)c1Cl)NCCN1C(=O)CSC1=O the results were HPGD block -10.8%, HTT ATP protect 29.9%[10 µM], ALDH1A1 inh 0.3%, LMNA splice mod 0.6% and HTT aggregate -8.2%.
`O=C(CSc1cccs1)NCCc1ccccc1` gave HPGD block 14.1µM*, HTT ATP protect 12.3%[0.074 µM], ALDH1A1 inh -6.5%, LMNA splice mod 3.7% and HTT aggregate -0.3%.
`COc1ccc(NC(=O)CSc2nnc(NC(=O)Nc3ccccc3)s2)cc1OC` gave LMNA splice mod 24.1%[46 µM].
COc1cccc(Nc2ncc3nc(C)c(=O)n(CCC#N)c3n2)c1 was read as HPGD block -4.9%, HTT ATP protect -6.2% and ALDH1A1 inh 1.9%.
`COC(=O)c1cccc(-n2c(C)cc(C=O)c2C)c1C` gave HPGD block -11.4%, HTT ATP protect 11.4%[10 µM], ALDH1A1 inh 0.631µM*, LMNA splice mod 1.3% and HTT aggregate 23.7%.
`CCc1ccc(C2CC(=O)N3CN(c4ccccc4)CSC3=C2C#N)cc1` (configuration not stated) gave HPGD block 7.94µM*, HTT ATP protect -19.2%, ALDH1A1 inh 10µM*, LMNA splice mod 2.4% and HTT aggregate -0.7%.
CCc1ccc(NC(=O)CN2C(=O)C(=O)N(Cc3ccccc3)C2=O)cc1 was read as HTT ATP protect -24.7%, ALDH1A1 inh -4.5% and HTT aggregate -1.2%.
Screening COC(=O)c1ccc(C)c(NC(=O)CCc2ccc(OC)cc2)c1 returned HPGD block -27.1%, HTT ATP protect 12.1%[1.9 µM], ALDH1A1 inh 20µM*, LMNA splice mod -2.7% and HTT aggregate -7.7%.
For S=c1[nH]nc(-c2ccccn2)n1/N=C/c1ccc(Cl)cc1 the results were HTT ATP protect -4.2%[10 µM], ALDH1A1 inh 0.2% and HTT aggregate -19.1%[9.22 µM].
For Cc1ccc(C(=O)N(C)c2nnc(-c3ccncc3)s2)cc1 the results were ALDH1A1 inh -3.0% and LMNA splice mod inconclusive.
COc1ccc(Cl)cc1S(=O)(=O)Nc1cccc(-c2ccc(N3CCOCC3)nn2)c1 was read as LMNA splice mod -11.6%[46 µM].
COC(=O)CSC(C(=O)Nc1ccc(C)c(C)c1)c1ccccc1 (configuration not stated) was read as HPGD block -23.4%, HTT ATP protect 3.4%, ALDH1A1 inh 10µM*, LMNA splice mod 0.0% and HTT aggregate 0.8%.
Screening O=C(O)CSc1nc2c(cnn2-c2ccccc2)c(=O)n1-c1ccc(Br)cc1 returned HPGD block 14.1µM*, ALDH1A1 inh -5.7%, LMNA splice mod -5.8% and HTT aggregate 6.9%.
